# Test results: PubChem BioAssay (Tox21)
# Unmarked numbers belong to inactive results. Inconclusive results are not listed. A call without a number means that no potency is given here. Activity calls are given as the source filed them. Unless noted, the call rests on the fitted dose curve; in most records, active means well fitted curve in the direction sought with a large enough effect in the repeat runs; inconclusive means weak or mixed curves; inactive means no such curve, though single readings can be large; an effect the other way counts as inactive or inconclusive.
# Experiments:
# [1] = A CellTox Green Cytotoxicity Assay to monitor cytotoxicity in HepG2 cells - 0 hour (AID 1224882); further: nearly all actives have a fitted effect of over 35% in size
# Procedure, shortened: (§1)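 Read-out is fluorescence of a cyanine dye excluded from live cells that stains DNA of dead HepG2 cells, with signal proportional to cytotoxicity. Plates were read at 0, 8, 16, 24, 32 and 40 h after compound addition.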
# [2] = A CellTox Green Cytotoxicity Assay to monitor cytotoxicity in HepG2 cells - 32 hour (AID 1224883); further: nearly all actives have a fitted effect of over 50% in size
# Procedure, shortened: as §1
# [3] = A CellTox Green Cytotoxicity Assay to monitor cytotoxicity in HEK293 cells - 8 hour (AID 1224884); further: nearly all actives have a fitted effect of over 35% in size
# Procedure, shortened: (§2)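 Nonlytic real-time cytotoxicity: HEK293 + CellTox Green reagent plated, 5 h preincubation, pintool compound addition (23 nL in DMSO), 37 C for 40 h, fluorescence measured at successive time points.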
# [4] = qHTS RealTime-Glo MT Cell Viability Assay in HepG2 cells - 16 hour (AID 1224885); further: nearly all actives have a fitted effect of over 50% in size
# Procedure, shortened: (§3)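 Real-time, nonlytic viability: 600 HepG2 cells/well mixed with NanoLuc enzyme plus prosubstrate; 5 h settle, compound (DMSO) added by pintool; luminescence monitored over 40 h at 37 C.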
# [5] = qHTS RealTime-Glo MT Cell Viability Assay in HEK293 cells - 24 hour (AID 1224886); further: nearly all actives have a fitted effect of over 50% in size; further: potency means the concentration at half of the fitted maximal effect
# Procedure, shortened: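 Cells + reagent dispensed (600 cells/well, HEK293) → 5 h at 37 C/5% CO2 → 23 nL compound in DMSO pinned → 40 h at 37 C → luminescence read at 0, 8, 16, 24, 32, 40 h.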
# [6] = A CellTox Green Cytotoxicity Assay to monitor cytotoxicity in HEK293 cells - 16 hour (AID 1224888); further: nearly all actives have a fitted effect of over 35% in size
# Procedure, shortened: as §2
# [7] = qHTS RealTime-Glo MT Cell Viability Assay in HepG2 cells - 0 hour (AID 1224889); further: nearly all actives have a fitted effect of over 50% in size
# Procedure, shortened: as §3
# [8] = A CellTox Green Cytotoxicity Assay to monitor cytotoxicity in HepG2 cells - 8 hour (AID 1224890); further: nearly all actives have a fitted effect of over 45% in size
# Procedure, shortened: as §1
# [9] = qHTS assay to identify small molecule antagonists of the androgen receptor (AR) signaling pathway using the MDA cell line in the presence of 0.5 nM R1881 - cell viability counter screen (AID 1259242); further: nearly all actives have a fitted effect of over 45% in size
# Procedure, shortened: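 Counter screen for cytotoxicity run in the same wells as the AR antagonist reporter screen: MDA-kb2 cells were treated 16 hr with test compounds and 0.5 nM R1881, then live-cell protease activity was measured by fluorescence.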
# [10] = biological target: Androgen receptor (Homo sapiens) (UniProt P10275); assay: qHTS assay to identify small molecule antagonists of the androgen receptor (AR) signaling pathway using the MDA cell line in the presence of 0.5 nM R1881 (AID 1259243); further: nearly all actives have a fitted effect of over 50% in size; further: potency means the concentration at half of the fitted maximal effect
# Androgen receptor (Homo sapiens), sequence (P10275 whole entry, looked up): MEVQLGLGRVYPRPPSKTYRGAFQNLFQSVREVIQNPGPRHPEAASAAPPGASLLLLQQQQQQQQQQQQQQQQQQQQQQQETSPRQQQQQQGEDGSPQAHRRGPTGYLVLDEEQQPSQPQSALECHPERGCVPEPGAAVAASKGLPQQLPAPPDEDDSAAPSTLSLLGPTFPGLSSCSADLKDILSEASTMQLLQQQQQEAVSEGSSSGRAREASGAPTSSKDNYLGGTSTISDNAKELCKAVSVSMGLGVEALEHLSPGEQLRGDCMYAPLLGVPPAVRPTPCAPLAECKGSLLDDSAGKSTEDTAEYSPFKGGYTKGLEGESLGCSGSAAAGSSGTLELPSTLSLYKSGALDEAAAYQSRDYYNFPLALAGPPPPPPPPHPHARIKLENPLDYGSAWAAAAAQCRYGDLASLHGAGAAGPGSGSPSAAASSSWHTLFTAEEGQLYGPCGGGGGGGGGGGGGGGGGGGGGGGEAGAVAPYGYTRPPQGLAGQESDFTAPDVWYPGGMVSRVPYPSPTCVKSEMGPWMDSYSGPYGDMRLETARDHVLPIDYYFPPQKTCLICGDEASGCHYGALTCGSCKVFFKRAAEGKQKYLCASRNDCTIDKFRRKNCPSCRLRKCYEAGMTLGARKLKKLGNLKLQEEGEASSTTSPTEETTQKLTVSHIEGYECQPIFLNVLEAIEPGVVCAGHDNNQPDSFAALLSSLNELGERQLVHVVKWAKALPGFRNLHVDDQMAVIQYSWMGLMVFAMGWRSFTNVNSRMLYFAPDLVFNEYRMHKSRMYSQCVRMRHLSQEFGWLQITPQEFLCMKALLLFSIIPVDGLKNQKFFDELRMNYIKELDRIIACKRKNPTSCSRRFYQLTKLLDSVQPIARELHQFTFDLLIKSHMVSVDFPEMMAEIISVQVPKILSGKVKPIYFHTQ
# Procedure, shortened: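 Luciferase luminescence is the read-out: compounds are tested for suppressing 0.5 nM R1881-driven MMTV reporter activity in MDA-kb2 cells after 16 hr at 37C.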
# [11] = qHTS assay to identify small molecule phospholipidosis (PLD) inducers (AID 1259344; active means well fitted curve in the direction sought with a large enough effect; an effect the other way counts as inactive or inconclusive)
# Procedure, shortened: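 Phospholipidosis is scored by imaging LipidTOX-stained pits in HepG2 cells exposed to compound for 24 h at 37 C; pit counts and integrated intensities per well and per cell serve as outputs.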
# [12] = qHTS assay to identify small molecule HDAC inhibitors (AID 1259364); further: top concentration of the series differs between compounds; nearly all actives have a fitted effect of over 45% in size
# Procedure, shortened: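 Luminescence from a cell-permeant luminogenic class I/II HDAC substrate reports endogenous deacetylase activity in intact HCT-116 cells treated with compounds for 2 h.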
# [13] = qHTS assay to identify small molecule HDAC inhibitors - cell viability counter screen (AID 1259365)
# Procedure, shortened: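 After overnight seeding at 1,500 cells per well, wild-type HCT-116 cultures took up compounds in DMSO for 2hr at 37 C. Viable cell content came from luminescence with CellTiter-Glo.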
# [14] = qHTS assay to identify small molecule agonists of the sonic hedgehog signaling (Shh) pathway - cell viability counter screen (AID 1259366); further: nearly all actives have a fitted effect of over 50% in size; further: potency means the concentration at half of the fitted maximal effect
# Procedure, shortened: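 Same-well cytotoxicity read. Gli1-Luc reporter 3T3 cells; compounds 24hr, 37C/5% CO2; CellTiter-Fluor fluorescence.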
# [15] = qHTS assay to identify small molecule antagonists of the sonic hedgehog signaling (Shh) pathway - cell viability counter screen (AID 1259367); further: nearly all actives have a fitted effect of over 55% in size; further: potency means the concentration at half of the fitted maximal effect
# Procedure, shortened: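 Cells: 3T3 Gli1-Luc, 2,000/well, 4 hr pre-incubation. Compounds in DMSO, then conditioned medium. Incubation 24 hr, 37C, 5% CO2. CellTiter-Fluor at 23 hr, 1 hr, fluorescence.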
# [16] = qHTS assay to identify small molecule agonists of the sonic hedgehog signaling (Shh) pathway (AID 1259368; calls by dose curve;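 further: NIH/3T3-derived 3T3Gli1-Luc cells carrying a stable Gli1-driven firefly luciferase reporter; series mostly up to about 92 µM; nearly all actives have a fitted effect of over 15% in size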)
# Procedure, shortened: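 3T3Gli1-Luc (NIH/3T3 clone, stable Gli1-Luc); 4 hr pre-incubation, then cpd in DMSO 24 hr, 37 C/5% CO2; luciferase reagent 30 min RT; luminescence.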
# [17] = qHTS assay to identify small molecule antagonists of the sonic hedgehog signaling (Shh) pathway (AID 1259369; calls by dose curve; further: nearly all actives have a fitted effect of over 45% in size; further: potency means the concentration at half of the fitted maximal effect)
# Procedure, shortened: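 3T3Gli1-Luc, conditioned-medium-stimulated, 24hr cpd, 37C/5% CO2; Gli1-driven firefly Luc luminescence after 30min RT with luciferase reagent. Cells plated 4hr before cpd.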
# [18] = qHTS RealTime-Glo MT Cell Viability Assay in HEK293 cells - 8 hour (AID 1224887)
# Procedure, shortened: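 Cells were seeded together with NanoLuc luciferase and a prosubstrate that viable cells reduce to a luciferase substrate. After a 5 h incubation at 37 C/5% CO2, compounds were added and luminescence was measured repeatedly during 40 h of treatment.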
# [19] = biological target: Estrogen receptor (Homo sapiens) (UniProt P03372); assay: qHTS assay to identify small molecule antagonists of the estrogen receptor alpha (ER-alpha) signaling pathway using the BG1 cell line in the presence of 0.1 nM 17-beta-estradiol (AID 1259244); further: nearly all actives have a fitted effect of over 50% in size
# Estrogen receptor (Homo sapiens), sequence (P03372 whole entry, looked up): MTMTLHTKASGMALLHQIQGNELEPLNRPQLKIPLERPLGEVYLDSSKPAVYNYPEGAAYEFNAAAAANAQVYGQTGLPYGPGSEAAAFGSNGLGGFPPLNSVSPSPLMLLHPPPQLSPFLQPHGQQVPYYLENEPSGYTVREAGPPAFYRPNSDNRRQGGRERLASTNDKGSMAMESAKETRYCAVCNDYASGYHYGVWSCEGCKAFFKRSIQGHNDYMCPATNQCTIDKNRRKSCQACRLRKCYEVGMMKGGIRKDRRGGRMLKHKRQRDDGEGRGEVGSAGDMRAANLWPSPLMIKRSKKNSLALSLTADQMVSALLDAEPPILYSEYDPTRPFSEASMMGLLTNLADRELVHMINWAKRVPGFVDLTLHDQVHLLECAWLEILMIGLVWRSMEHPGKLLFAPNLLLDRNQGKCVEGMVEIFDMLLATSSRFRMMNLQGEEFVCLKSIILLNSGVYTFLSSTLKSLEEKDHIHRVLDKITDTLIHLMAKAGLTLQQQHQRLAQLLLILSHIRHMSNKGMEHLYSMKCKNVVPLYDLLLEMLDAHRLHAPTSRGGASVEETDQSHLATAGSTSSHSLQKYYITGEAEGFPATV
# Procedure, shortened: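 Cells: VM7Luc4E2, endogenous ER-alpha, 4x ERE-luc stable. Pre-culture 5 d, phenol red-free, charcoal-stripped FBS. Plated 24 h, compound + E2 0.1 nM final, 22 h 37C/5% CO2. Readout ONE-Glo luminescence.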
# [20] = qHTS assay to identify small molecule antagonists of the estrogen receptor alpha (ER-alpha) signaling pathway using the BG1 cell line in the presence of 0.1 nM 17-beta-estradiol - cell viability counter screen (AID 1259241); further: nearly all actives have a fitted effect of over 40% in size
# Procedure, shortened: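 Estradiol-stimulated (0.1 nM) VM7Luc4E2 cells exposed to compounds 22 hr; viability measured by fluorescence of cleaved CellTiter-Fluor substrate after 30 min.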
smiles,measurement,setting,value
Cc1cccc(C)c1OCC(=O)N[C@@H](Cc1ccccc1)[C@@H](O)C[C@H](Cc1ccccc1)NC(=O)[C@H](C(C)C)N1CCCNC1=O,Potency,[1],inactive
same,Potency,[2],inactive
same,Potency,[3],inactive
same,Potency,[4],inactive
same,Potency,[5],23.9 µM (active)
same,Potency,[6],inactive
same,Potency,[7],inactive
same,Potency,[8],inactive
same,Potency,[9],inactive
same,Potency,[10],23.7 µM (active)
same,Potency,[11],inactive
same,Potency,[12],inactive
same,Potency,[13],inactive
same,Potency,[14],15 µM (active)
same,Potency,[15],23.7 µM (active)
same,outcome,[16],inactive
same,Potency,[17],29.8 µM (active)
C[C@H]1C[C@H]2[C@@H]3CCC4=CC(=O)C=C[C@]4(C)[C@@]3(Cl)[C@@H](O)C[C@]2(C)[C@@]1(O)C(=O)CO,Potency,[1],inactive
same,Potency,[2],inactive
same,Potency,[3],inactive
same,Potency,[4],inactive
same,Potency,[5],inactive
same,Potency,[18],inactive
same,Potency,[7],inactive
same,Potency,[8],inactive
same,Potency,[9],inactive
same,Potency,[19],inactive
same,Potency,[11],inactive
same,Potency,[12],inactive
same,Potency,[13],inactive
same,Potency,[14],inactive
same,Potency,[15],inactive
same,outcome,[16],inactive
same,Potency,[17],inactive
CC(COCCO)OCCO (centres undefined),Potency,[1],inactive
same,Potency,[2],inactive
same,Potency,[3],inactive
same,Potency,[4],inactive
same,Potency,[5],inactive
same,Potency,[18],inactive
same,Potency,[6],inactive
same,Potency,[7],inactive
same,Potency,[20],inactive
same,Potency,[9],inactive
same,Potency,[10],inactive
same,Potency,[12],inactive
same,Potency,[13],inactive
same,Potency,[14],inactive
same,Potency,[15],inactive
same,outcome,[16],inactive
same,Potency,[17],inactive
O=C(O)C1(C(=O)O)CCC1.[NH2-].[NH2-].[Pt+2],Potency,[1],inactive
same,Potency,[2],inactive
same,Potency,[3],inactive
same,Potency,[4],inactive
same,Potency,[5],inactive
same,Potency,[18],inactive
same,Potency,[7],inactive
same,Potency,[8],inactive
same,Potency,[9],inactive
same,Potency,[19],inactive
same,Potency,[12],inactive
same,Potency,[13],inactive
same,Potency,[14],inactive
same,Potency,[15],inactive
same,outcome,[16],inactive
same,Potency,[17],inactive
CC1(c2ccccc2)OC(C(=O)O)=CC1=O (centres undefined),Potency,[1],inactive
same,Potency,[2],inactive
same,Potency,[3],inactive
same,Potency,[4],inactive
same,Potency,[5],inactive
same,Potency,[18],inactive
same,Potency,[6],inactive
same,Potency,[7],inactive
same,Potency,[20],inactive
same,Potency,[9],inactive
same,Potency,[11],inactive
same,Potency,[12],inactive
same,Potency,[13],inactive
same,Potency,[14],inactive
same,Potency,[15],inactive
same,outcome,[16],inactive
CN(C)CCN(Cc1ccc(Cl)cc1)c1ccccn1,Potency,[1],inactive
same,Potency,[2],inactive
same,Potency,[3],inactive
same,Potency,[4],inactive
same,Potency,[5],inactive
same,Potency,[6],inactive
same,Potency,[7],inactive
same,Potency,[8],inactive
same,Potency,[9],inactive
same,PLD induction,[11],-3.78% [at 0.137 µM]
same,Potency,[12],inactive
same,Potency,[13],inactive
same,Potency,[15],inactive
same,outcome,[16],inactive
O=C1OC(CN2CCOCC2)CN1/N=C/c1ccc([N+](=O)[O-])o1 (centres undefined),Potency,[1],inactive
same,Potency,[2],inactive
same,Potency,[3],inactive
same,Potency,[4],inactive
same,Potency,[5],inactive
same,Potency,[18],inactive
same,Potency,[6],inactive
same,Potency,[7],inactive
same,Potency,[20],inactive
same,Potency,[9],inactive
same,Potency,[10],26.6 µM (active)
same,Potency,[19],inactive
same,Potency,[11],inactive
same,Potency,[12],inactive
same,Potency,[13],inactive
same,Potency,[14],inactive
same,outcome,[16],inactive
O=P(O)(OCc1ccccc1)OCc1ccccc1,Potency,[1],inactive
same,Potency,[2],inactive
same,Potency,[3],inactive
same,Potency,[4],inactive
same,Potency,[5],inactive
same,Potency,[18],inactive
same,Potency,[7],inactive
same,Potency,[20],inactive
same,Potency,[9],inactive
same,Potency,[19],inactive
same,Potency,[12],inactive
same,Potency,[13],inactive
same,Potency,[14],inactive
same,Potency,[15],inactive
same,outcome,[16],inactive
